CYP2C9 act: activators of human CYP2C9; recombinant CYP2C9, luciferin-H conversion, luminescence; active compounds read high; factor 1 = untreated enzyme, 0 = blocked; P11712; 96,000 tested, 1.4% active; activation factor at 5 µM; AID 1024;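 active means activation factor of 2 or more for CYP2C9 at a 5 µM dose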;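 further: 0 = sulfaphenazole-blocked wells and 1 = vehicle-only wells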
CYP2C19 inh: blocks human cytochrome P450 2C19 | 96,000 tested, 21% active | inhibition, % at 5 µM | P33261 | CYP2C19 Supersomes, luciferin-H EGE luminescence, 30 min;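 active means CYP2C19 inhibition above a set limit at 5 µM in the primary screen, cut at about 50% in these data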;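 further: plate controls were negative control wells for no effect and 2.5 mM tranylcypromine positive control for full effect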
Target sequence (P33261 whole entry, looked up): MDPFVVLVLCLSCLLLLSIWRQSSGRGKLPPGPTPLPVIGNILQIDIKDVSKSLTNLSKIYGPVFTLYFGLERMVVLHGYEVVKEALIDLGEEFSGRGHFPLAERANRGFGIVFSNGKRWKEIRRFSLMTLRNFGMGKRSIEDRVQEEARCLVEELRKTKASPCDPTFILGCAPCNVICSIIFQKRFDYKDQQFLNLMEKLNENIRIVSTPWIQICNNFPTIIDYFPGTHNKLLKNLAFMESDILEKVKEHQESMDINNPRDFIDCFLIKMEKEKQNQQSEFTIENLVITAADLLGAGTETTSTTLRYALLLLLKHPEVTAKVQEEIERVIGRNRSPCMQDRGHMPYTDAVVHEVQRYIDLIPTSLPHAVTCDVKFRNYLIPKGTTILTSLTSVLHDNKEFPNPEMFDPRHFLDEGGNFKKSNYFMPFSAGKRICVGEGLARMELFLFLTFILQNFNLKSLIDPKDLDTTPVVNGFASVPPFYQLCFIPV
CYP2C19 activ: increases human CYP2C19 enzyme activity; P33261; recombinant CYP2C19, luciferin-H EGE luminescence; active compounds read high; 0 = fully inhibited enzyme, 1 = untreated enzyme; activation factor at 5 µM; 96,000 tested, under 10 active; AID 1025;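 active means activation factor of at least 2 at 5 µM in the primary screen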;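 further: 0 = wells with 2.5 mM tranylcypromine and 1 = vehicle-only wells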
EphB4 ephrin blk: blocks human EphB4 binding to ephrin-B2; P54760; EphB4 LBD / TNYL-RAW-Alexa532 peptide, fluorescence polarization; inhibition, % at 7 µM; 97,000 tested, 0.15% active;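 active means inhibition above the screen-wide mean inhibition plus 3 SD, cut at about 15% in these data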;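 further: 0% = DMSO wells and 100% = excess unlabeled TNYL-RAW peptide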
CYP2C9 inh: human CYP2C9 inhibition; AID 777; P11712; inhibition, % at 5 µM; CYP2C9 Supersomes, luciferin-H conversion, luminescence; 96,000 tested, 20% active;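 active means blocking of liver enzyme CYP2C9 beyond about 50% at 5 µM, limit read from the data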
Starred values were filed as active, the others as inactive; nt = not tested or not shown. Most compounds without a hit are left out; they make up all but 27% or so of the library.

SMILES | CYP2C9 act | CYP2C19 inh | CYP2C19 activ | EphB4 ephrin blk | CYP2C9 inh
O=C(CSc1nc(-c2cccs2)cc(C(F)(F)F)n1)NCc1ccco1 | 0.2 | 62* | 0.4 | 2 | 79*
CCCC1CC(C)(c2csc(Nc3ccc(OCC)cc3)n2)OC1=O (stereo not given) | nt | nt | nt | 3 | nt
CCOC(=O)c1nc2cc3n(c(C)c-2c1C)C(C)C(C)=C3C (stereo not given) | 1.2 | -16 | 1.2 | -3 | -18
Cc1oc(-c2cccc(Cl)c2)nc1CN1CCC(C(=O)NCC2CCCO2)CC1 (stereo not given) | 0.9 | 1 | 1 | 4 | 5
Cn1c(SCC(N)=O)nnc1C1CCN(S(=O)(=O)c2ccccc2C(F)(F)F)CC1 | 2* | -5 | 1 | 2 | -103
Cn1ncc2c(Nc3ccc4ccccc4c3)ncnc21 | 0.8 | 34 | 0.7 | 1 | 22
Nc1ccc2c(c1)N1CCN=C1S2 | 1 | 1 | 1 | -9 | 4
FC(F)(F)c1nnc2ccc(N3CCCCCC3)nn12 | 1.1 | -2 | 1 | -10 | -6
CCCC(=O)N1CCCC(c2nc(-c3cccs3)no2)C1 (stereo not given) | 0.8 | 6 | 0.9 | 2 | 18
Cc1ccc(S(=O)(=O)N(CC(=O)NCc2ccco2)Cc2ccccc2F)cc1 | 0.4 | 37 | 0.6 | 1 | 62*
CCCCNC(=O)c1sc2nc(C)cc(COC)c2c1-n1cccc1 | 0.6 | 36 | 0.6 | 1 | 44
Cc1ccc(C2=CC(c3ccc(N(C)C)cc3)n3nnnc3N2)cc1 (stereo not given) | 0.3 | 78* | 0.2 | 2 | 65*
Cc1cc(C)cc(C(=O)N2CC(=O)Nc3ccccc32)c1 | 0.6 | 53* | 0.5 | 1 | 36
COc1ccc(CNc2ccc(S(N)(=O)=O)cc2)c(OC)c1OC | 0.6 | 7 | 0.9 | 2 | 37
Clc1ccccc1CSc1snnc1-c1ccccc1 | 1.6 | -2 | 1 | 0 | -57
COC(=O)c1ccc2c(=O)n(CCCN3CCOCC3)c(=S)[nH]c2c1 | 1.1 | -12 | 1.1 | -4 | -6
CCOC(=O)c1ccc(CSc2ncn[nH]2)o1 | 1 | 21 | 0.8 | -3 | 4
CCOc1ccccc1NC(=O)C1CCN(c2ccc(S(=O)(=O)N3CCCC3)cc2)CC1 | 0.5 | 44 | 0.6 | -1 | 54*
C=CCn1c(SCc2c(C)noc2C)nc2sc3c(c2c1=O)CCCC3 | 0.2 | 22 | 0.8 | -11 | 78*
Cc1cccc(NC(=O)C2CCN(S(=O)(=O)c3cccs3)CC2)n1 | 0.9 | 30 | 0.7 | 4 | 11
COc1ccc(/C=C/c2c([N+](=O)[O-])c(=O)n(C)c(=O)n2C)cc1O | 0.5 | 10 | 0.9 | 1 | 53*
CC(C)(C)C(=O)C(CO)(Oc1ccc(Cl)cc1)n1cncn1 (stereo not given) | 0.2 | 93* | 0.1 | nt | 77*
Cc1cc(C)cc(Nc2ncc3c(n2)CC(c2ccco2)CC3=O)c1 (stereo not given) | 0.4 | 37 | 0.6 | 0 | 58*
CCOC(=O)c1cnc(SCC(=O)Nc2ccc3c(c2)OCCO3)nc1N | 0.3 | 38 | 0.6 | -3 | 69*
CCC(C)(C(=O)NC1CCCC1)N(C(C)=O)c1ccc(C)cc1 (stereo not given) | 0.7 | 40 | 0.6 | -8 | 31
SMILES | CYP2C9 act | CYP2C19 inh | CYP2C19 activ | EphB4 ephrin blk | CYP2C9 inh
NC(=O)c1sc2nc(N3CCCCC3)c3c(c2c1N)CCCC3 | 0.3 | 43 | 0.6 | nt | 68*
Cc1nn(Cc2ccc(C(=O)N3c4ccc(F)cc4CCC3C)o2)c(C)c1Br (stereo not given) | 0.5 | 87* | 0.1 | -6 | 48
O=[N+]([O-])c1ccc2nc(SCc3ccccc3Cl)sc2c1 | 0.9 | 26 | 0.7 | -10 | 12
c1cncc(-c2nnc(C3CCCCC3)o2)c1 | 0.9 | 13 | 0.9 | 2 | 8
[N-]=[N+]=CC(=O)CNC(=O)[C@@H](Cc1ccccc1)N1C(=O)c2ccccc2C1=O | 0.8 | 9 | 0.9 | 2 | 20
Cc1cccc(-n2ncc3c(NCCc4ccc(S(N)(=O)=O)cc4)ncnc32)c1 | 0 | 92* | 0.1 | -5 | 96*
CCn1c(SCc2nc3cc(OC)c(OC)cc3c(=O)[nH]2)nnc1-c1ccncc1 | 1 | 6 | 0.9 | -8 | 0
Cc1cc(C)cc(NC(=O)c2ccc(CSc3nnc(C)s3)cc2)c1 | 2* | 36 | 0.6 | 2 | -98
CCOc1ccc(N(CC(=O)NCC2CCCO2)S(=O)(=O)c2ccc(SC)cc2)cc1 (stereo not given) | 0.6 | 68* | 0.3 | -10 | 44
C/C(CC(=O)NC1CCCC1)=N\NC(=O)Cc1cccs1 | 1 | 13 | 0.9 | 5 | -2
NS(=O)(=O)c1ccc(S(=O)(=O)N(Cc2ccccc2F)CC2CCCO2)cc1 (stereo not given) | 1 | 11 | 0.9 | -1 | 3
O=C(NCc1ccco1)c1cc(-c2ccccc2)on1 | 2.1* | 8 | 0.9 | 3 | -108
CCc1ccc(-c2cc(C(=O)Nn3cnnc3)c3ccccc3n2)cc1 | 0 | 83* | 0.2 | -1 | 99*
COc1cccc(Cn2cnc3c(NS(=O)(=O)c4ccc(Cl)cc4)c(C)c(C)cc32)c1 | 0.6 | 10 | 0.9 | -4 | 37
CCN(CC)S(=O)(=O)c1ccc(NC(=O)CC(NC(C)=O)c2ccccc2)cc1 (stereo not given) | 0.1 | 50 | 0.5 | -3 | 86*
O=C(Nc1ccccc1Sc1ccccc1)c1ccccc1F | nt | nt | nt | 16* | nt
CC(=O)Nc1cccc(C(=O)Oc2cccc(C)c2)c1O | 1.1 | -15 | 1.2 | nt | -15
O=C(CSc1nc(Cc2ccccc2)nc2ccccc12)c1ccc2c(c1)OCCO2 | 0.1 | 8 | 0.9 | -3 | 89*
O=C(O)c1nsc(Cl)c1Cl | 0.9 | 0 | 1 | -8 | 6
Cc1ccc(OC(=O)COc2ccccc2)c(-n2nc3ccccc3n2)c1 | 1 | -4 | 1 | 2 | -2
CCOC(=O)C(C)Oc1ccsc1C(=O)OC (stereo not given) | 0.9 | 2 | 1 | -1 | 14
CCCOc1ccccc1Cn1c(=O)oc2ccc(C)cc21 | 0.2 | 96* | 0 | -4 | 84*
Cc1ccc(C2(c3ccc(C)cc3)CC2C(=O)Nc2ccc([N+](=O)[O-])cc2O)cc1 (stereo not given) | 0.2 | 20 | 0.8 | 2 | 75*
COc1cccc(-c2csc(N3CCN(C(=S)Nc4ccccc4OC)CC3)n2)c1 | 1.1 | 70* | 0.3 | -3 | -6
COc1ccc(C(C)NC(=O)c2ccccc2)cc1 (stereo not given) | 0.9 | 75* | 0.3 | 16* | 5
SMILES | CYP2C9 act | CYP2C19 inh | CYP2C19 activ | EphB4 ephrin blk | CYP2C9 inh
CCn1ccnc1C(O)c1ccc(N(C)C)cc1 (stereo not given) | 1 | 62* | 0.4 | -6 | 0
O=Cc1cn(CC(=O)N2CCOCC2)c2ccccc12 | nt | nt | nt | -4 | nt
Cc1sc(-c2ccccn2)nc1OC(=O)c1cccc(Cl)c1Cl | 0.3 | -2 | 1 | 2 | 72*
O=C(Oc1cccc(NC(=O)c2ccco2)c1)c1ccc(Br)c(S(=O)(=O)N2CCCCC2)c1 | 0.5 | 26 | 0.7 | 7 | 48
COCCn1c(SCc2cnc(-c3ccccc3)s2)nnc1-c1ccncc1 | 0.7 | 82* | 0.2 | 4 | 32
CCc1ccccc1NC(=O)CN(C)Cc1nc(N)nc(Nc2ccccc2C)n1 | 0.7 | 68* | 0.3 | -2 | 30
